Experimental data: PubChem BioAssay (Tox21)
Results filed as inconclusive are left out. Entries that show only a call come without a potency. A number with no mark means an inactive call. Activity calls are given as the source filed them. Unless noted, calls come from the whole dose curve.

Tested on: not listed separately
Assay: qHTS assay to identify small molecule antagonists of the estrogen related receptor signaling pathway with the pleiotropic PPARgamma coactivator (PGC) from Tox21 10K library - cell viability counter screen (AID 1224840; active = well fitted cell-killing curve with a large enough effect in the repeat runs, not every such curve was filed as active; note: nearly all actives have a fitted effect of over 40% in size)
Details: PGC/ERR reporter cells viability, CellTiter-Fluor, 17.5 h; series mostly up to 92.4 µM
How it was run: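 PGC/ERR cells were seeded at 2,000 cells/well and left 6 hours at 37 C/5% CO2 before pin-tool addition of compounds in DMSO. After 17.5 hours at 37 C, CellTiter-Fluor was added and fluorescence read 30 minutes later.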
In the case of CC(C)c1ccc(C(=O)N=C(N)N)cc1S(C)(=O)=O, the Potency is reported as “inactive”. In the case of O=C(O)CNC(=O)c1ccccc1I, the Potency is reported as “inactive”. For COC(=O)Nc1nc2ccc(C(=O)C3CC3)cc2[nH]1, the Potency was “inactive”. For O=C(O)c1cc(Cl)cc(Cl)c1O, the Potency was “inactive”. With CC(C)N(C)C the Potency was “inactive”. Work on CCCCCCCCCCCCCCN(C)C yielded a viability change, negative = cytotoxic of -1.6% [at 19 µM]. For CCCCCCCCCCCSCC(=O)O, the Potency was “inactive”. With Cc1cc(CCC(=O)OCCOCCOCCOC(=O)CCc2cc(C)c(O)c(C(C)(C)C)c2)cc(C(C)(C)C)c1O the Potency was “inactive”. With C/C(C=O)=C\c1ccccc1 the Potency was “inactive”. For COc1ccc(-c2cc(=S)ss2)cc1, the Potency was “inactive”.

Tested on: not listed separately
Assay: qHTS assay to identify small molecule antagonists of the estrogen related receptor signaling pathway with the pleiotropic PPARgamma coactivator (PGC) from Tox21 10K library (AID 1224841; call rule not given here; note: actives are mostly falling curves and most rising ones were filed inactive; nearly all actives have a fitted effect of over 50% in size; note: potency is the fitted concentration of half-maximal effect)
Details: PGC/ERR reporter cell line, ONE-Glo luciferase, 18 h; series mostly up to 92.4 µM
How it was run: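 PGC/ERR reporter cells were seeded at 2,000 cells/well and held 6 hours at 37 C/5% CO2 before pin-tool addition of compounds in DMSO. After 18 hours at 37 C, One-Glo was added and luminescence read after 30 minutes at room temperature.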
For COc1cc(NCc2ccc3nc(N)nc(N)c3c2C)cc(OC)c1OC, the Potency was 0.075 µM (active). For CCCCCCCC(=O)OCCCCCC, the Potency was “inactive”. In the case of CC(C)C(O)C(C)(C)CO (stereo not drawn), the Potency is reported as 1.78 µM (active). For Cc1ccc2c(c1[N+](=O)[O-])C(=O)c1ccccc1C2=O, the Potency was “inactive”. In the case of CC(=O)NNC(C)=O, the Potency is reported as “inactive”. In the case of CC(C)(C)S, the Potency is reported as “inactive”. In the case of C1CCCCC1, the Potency is reported as “inactive”. In the case of CCCOC(=O)c1c(Cl)c(Cl)c(Cl)c(Cl)c1C(=O)OCCC, the Potency is reported as “inactive”. In the case of O=[N+]([O-])C1(Br)COCOC1, the Potency is reported as “inactive”. For CCN(CC)CCOc1ccccc1C(=O)CCc1ccccc1, the Potency was “inactive”. For CN(C)CC/C=C1\c2ccccc2Sc2ccc(Cl)cc21, the Potency was “inactive”. With CCN(CC)c1ccc(C(=C2C=CC(=[N+](CC)CC)C=C2)c2ccc(S(=O)(=O)O)cc2S(=O)(=O)[O-])cc1 the Potency was 8.63 µM (active). With O=C(O)c1cc(Cl)cc(Cl)c1O the Potency was “inactive”. With CCCCCCCCCCCSCC(=O)O the Potency was “inactive”.

Tested on: not listed separately
Assay: qHTS assay to identify small molecule agonists of the estrogen related receptor signaling pathway with the pleiotropic PPARgamma coactivator (PGC) from Tox21 10K library (AID 1224842; active = well fitted activation curve with a large enough effect in the repeat runs; note: nearly all actives have a fitted effect of over 15% in size)
Details: PGC/ERR reporter cell line, luciferase ONE-Glo, 18 h; series mostly up to 92.4 µM
How it was run: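 PGC/ERR reporter cells (NTP line) were seeded 2,000 per well, rested 6 h at 37 C/5% CO2, then pin-dosed with compounds in DMSO for 18 h at 37 C; luciferase read by One-Glo luminescence after 30 min at room temperature.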
For COc1cc(NCc2ccc3nc(N)nc(N)c3c2C)cc(OC)c1OC, the Potency was “inactive”. For CCCCCCCC(=O)OCCCCCC, the Potency was “inactive”. In the case of CC(C)C(O)C(C)(C)CO (stereo not drawn), the Potency is reported as “inactive”. With CC(=O)NNC(C)=O the Potency was “inactive”. With CCN(CC)C(=O)N1CCN(C)CC1 the Potency was “inactive”. For CC(C)(C)S, the Potency was “inactive”. With C1CCCCC1 the Potency was “inactive”. For CCCOC(=O)c1c(Cl)c(Cl)c(Cl)c(Cl)c1C(=O)OCCC, the Potency was “inactive”. For O=[N+]([O-])C1(Br)COCOC1, the Potency was “inactive”. With CCN(CC)CCOc1ccccc1C(=O)CCc1ccccc1 the Potency was “inactive”. With CCN(CC)c1ccc(C(=C2C=CC(=[N+](CC)CC)C=C2)c2ccc(S(=O)(=O)O)cc2S(=O)(=O)[O-])cc1 the Potency was “inactive”. With O=C(O)c1cc(Cl)cc(Cl)c1O the Potency was “inactive”. In the case of CC/C=C\C/C=C\C/C=C\CCCCCCCC(=O)OCC, the Potency is reported as “inactive”. For CCCCCCCCCCCSCC(=O)O, the Potency was “inactive”.

Biological target: Thyrotropin receptor (Homo sapiens) (UniProt P16473)
Sequence (P16473 whole entry, looked up): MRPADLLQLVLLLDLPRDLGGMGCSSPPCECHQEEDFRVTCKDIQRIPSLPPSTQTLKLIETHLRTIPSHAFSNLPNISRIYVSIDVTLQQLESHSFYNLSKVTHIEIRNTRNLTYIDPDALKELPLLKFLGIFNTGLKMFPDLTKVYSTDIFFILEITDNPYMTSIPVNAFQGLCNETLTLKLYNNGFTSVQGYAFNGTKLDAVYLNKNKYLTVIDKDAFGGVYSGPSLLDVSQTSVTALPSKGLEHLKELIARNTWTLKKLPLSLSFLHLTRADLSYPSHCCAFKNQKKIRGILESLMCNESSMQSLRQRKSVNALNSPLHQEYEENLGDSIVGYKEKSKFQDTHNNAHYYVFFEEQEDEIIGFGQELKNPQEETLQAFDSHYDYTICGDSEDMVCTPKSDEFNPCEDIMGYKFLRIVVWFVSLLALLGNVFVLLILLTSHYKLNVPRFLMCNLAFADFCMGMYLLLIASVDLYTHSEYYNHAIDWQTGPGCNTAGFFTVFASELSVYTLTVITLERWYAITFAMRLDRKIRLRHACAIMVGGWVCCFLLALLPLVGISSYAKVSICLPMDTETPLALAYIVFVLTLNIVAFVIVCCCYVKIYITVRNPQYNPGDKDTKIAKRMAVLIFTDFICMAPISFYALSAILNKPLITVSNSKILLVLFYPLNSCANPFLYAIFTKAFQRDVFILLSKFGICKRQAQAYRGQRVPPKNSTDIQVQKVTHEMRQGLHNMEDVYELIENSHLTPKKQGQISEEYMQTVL
Assay: qHTS assay to identify small molecule agonists of the thyroid stimulating hormone receptor (TSHR) signaling pathway (AID 1224843); note: nearly all actives have a fitted effect of over 45% in size; note: potency is the fitted concentration of half-maximal effect
Details: TSHR-HEK293 cells, cAMP HTRF, agonist mode, 30 min; series mostly up to 92.4 µM
How it was run: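 TSHR-expressing HEK293 cells (800 per well) were exposed to compounds for 30 min at room temperature. cAMP was then detected by HTRF competition with cAMP-d2 and anti-cAMP cryptate, read after 1 h at room temperature. Fifteen concentrations, triplicate.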
For CCCCCCCC(=O)OCCCCCC, the Potency was “inactive”. In the case of O=CNNC=O, the Potency is reported as “inactive”. With COc1ccc(-n2nc(C(F)F)cc2-c2ccc(S(C)=O)cc2)cc1 (stereo not drawn) the Potency was “inactive”. In the case of CC(C)C(O)C(C)(C)CO (stereo not drawn), the Potency is reported as “inactive”. With CC(C)(C(=O)c1cccnc1)c1cccnc1 the Potency was “inactive”. For Cc1ccc2c(c1[N+](=O)[O-])C(=O)c1ccccc1C2=O, the Potency was “inactive”. With CC(=O)NNC(C)=O the Potency was “inactive”. For C[C@H](CS)C(=O)N1CCC[C@H]1C(=O)O, the Potency was “inactive”. In the case of O=C(NC(Cc1cc(=O)[nH]c2ccccc12)C(=O)O)c1ccc(Cl)cc1 (stereo not drawn), the Potency is reported as “inactive”. In the case of CCN(CC)C(=O)N1CCN(C)CC1, the Potency is reported as “inactive”. In the case of COc1ccc(N)c([N+](=O)[O-])c1, the Potency is reported as “inactive”. For CCCCCC, the Potency was “inactive”. In the case of Nc1ccn([C@H]2CS[C@@H](CO)O2)c(=O)n1, the Potency is reported as “inactive”. For Nc1nc(-c2ccc([N+](=O)[O-])cc2)cs1, the Potency was “inactive”. With CCN(CC)CCOc1ccccc1C(=O)CCc1ccccc1 the Potency was “inactive”. For CN(C)CC/C=C1\c2ccccc2Sc2ccc(Cl)cc21, the Potency was “inactive”. With COc1cc(C(C)=O)ccc1OCCCN1CCC(c2noc3cc(F)ccc23)CC1 the Potency was “inactive”. In the case of COC(CC(C)CCCC(C)(C)O)OC (stereo not drawn), the Potency is reported as “inactive”. For CCCCCCOC(=O)CCCCC, the Potency was “inactive”. For CC(C)c1ccc(C(=O)N=C(N)N)cc1S(C)(=O)=O, the Potency was “inactive”. In the case of O=C(O)CNC(=O)c1ccccc1I, the Potency is reported as “inactive”. In the case of COC(=O)Nc1nc2ccc(C(=O)C3CC3)cc2[nH]1, the Potency is reported as “inactive”. With O=C(O)c1cc(Cl)cc(Cl)c1O the Potency was “inactive”. In the case of CC/C=C\C/C=C\C/C=C\CCCCCCCC(=O)OCC, the Potency is reported as “inactive”. With CC(C)N(C)C the Potency was “inactive”. In the case of CCCCCCCCCCCCCCN(C)C, the activation is reported as 2.75% [at 19 µM]. For CCCCCCCCCCCSCC(=O)O, the Potency was “inactive”. For Cc1cc(CCC(=O)OCCOCCOCCOC(=O)CCc2cc(C)c(O)c(C(C)(C)C)c2)cc(C(C)(C)C)c1O, the Potency was 15 µM (active). In the case of C/C(C=O)=C\c1ccccc1, the Potency is reported as “inactive”. For COc1ccc(-c2cc(=S)ss2)cc1, the Potency was “inactive”.
